High-throughput results: PubChem, National Center for Advancing Translational Sciences (NCATS)
BAZ2B inh = inhibitors of human BAZ2B bromodomain | AlphaScreen BAZ2B-H3K14Ac peptide displacement | actives 4.4% (n = 360,000) | Potency, µM (top dose mostly 114 µM), inactives show at the highest dose activity change, negative = inhibition, actives largely listed as inhibitors | AID 504333 | Q9UIF8; note: % is set by controls: 0 for no effect and ±100 for the full control effect; nearly all actives have a fitted effect of over 60% in size
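Protein-peptide AlphaScreen: BAZ2B 50 nM, b-H3K14Ac 50 nM, 1x PBS pH 7.4 + 0.01% Tween-20. Preincubation 30 min RT; cpd 30 min RT (top 110 uM); beads 20 min RT, light-protected.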
TDP1 block = TDP1 (human) enzyme inhibition | actives 0.28% (n = 350,000) | Potency, µM (doses to about 130 µM), inactives show at the top dose activity change, negative = inhibition, most hits filed as inhibitors | recombinant TDP1, AlphaScreen DNA substrate cleavage; note: % is set by controls: 0 for no effect and ±100 for the full control effect; nearly all actives have a fitted effect of over 40% in size
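Recombinant human Tdp1 (E. coli-expressed, 1 nM final) preincubated with compounds 15 min at room temperature, then 5'-biotin/3'-phosphotyrosine-FITC DNA substrate (15 nM final) added for 5 min. AlphaScreen beads (10 ug/ml final) added 10 min; cleavage lowers signal.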
Sfp inh = Sfp phosphopantetheinyl transferase inhibition | Q9F4F7 | Biochemical Sfp PPTase activity, qHTS | Potency, µM, for inactives: largest response in the series, negative = inhibition, usual class: inhibitors | actives 3.5% (n = 310,000);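 note: the enzyme is Sfp with the accession as filed and its product quenches rhodamine fluorescence; 0% = enzyme reaction without inhibitor and -100% = no enzyme wells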
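With Hepes-Na pH 7.6 buffer containing 10 mM MgCl2, Sfp (15 nM) modified BHQ-2-YbbR (12.5 uM) using rhodamine-CoA (5 uM). Two reads 30 minutes apart at 525/598 nm yielded each well's rate.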
G9a block = inhibitors of human histone lysine methyltransferase G9a; Q96KQ7; G9a H3K9 monomethylation, AlphaScreen, 2 h; Potency, µM (doses to about 102 µM), for the others: top-dose activity, negative = inhibition, usual class: inhibitors; actives 8.8% (n = 350,000); AID 504332; note: % is set by controls: 0 for no effect and ±100 for the full control effect; nearly all actives have a fitted effect of over 75% in size
Target sequence (Q96KQ7 913-1193 limits assumed): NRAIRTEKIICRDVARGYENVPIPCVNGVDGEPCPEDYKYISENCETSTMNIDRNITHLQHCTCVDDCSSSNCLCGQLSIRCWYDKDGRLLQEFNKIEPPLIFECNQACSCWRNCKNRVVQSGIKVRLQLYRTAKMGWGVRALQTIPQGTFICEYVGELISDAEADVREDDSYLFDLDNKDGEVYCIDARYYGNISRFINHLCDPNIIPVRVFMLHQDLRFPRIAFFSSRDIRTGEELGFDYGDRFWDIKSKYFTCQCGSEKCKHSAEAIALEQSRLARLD
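Methyltransferase reactions run at room temperature for 2 h (20 nM enzyme, 500 nM biotin-H3K9 peptide, 20 uM SAM) after a 15 min compound preincubation; product detected by AlphaScreen beads and anti-H3K9me1 antibody.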
JMJD2A Tudor = blocks the human JMJD2A Tudor domain; O75164; AlphaScreen JMJD2A-Tudor / H3K4me3 peptide binding; Potency, µM (titrated, usually from 114 µM), for the others: at the highest dose activity change, negative = inhibition, actives largely listed as inhibitors; actives 4.4% (n = 390,000); note: % is set by controls: 0 for no effect and ±100 for the full control effect; nearly all actives have a fitted effect of over 50% in size
HP1b chromo inh = blocks HP1-beta chromodomain binding to methylated histone tails | P83916 | AlphaScreen HP1-beta / biotin-H3K9me3 peptide binding | Potency, µM (highest dose often 114 µM), inactives show at the highest dose activity change, negative = inhibition, actives largely listed as inhibitors | actives 0.56% (n = 390,000) | AID 540317; note: nearly all actives have a fitted effect of over 70% in size
Target sequence (P83916 whole entry, looked up): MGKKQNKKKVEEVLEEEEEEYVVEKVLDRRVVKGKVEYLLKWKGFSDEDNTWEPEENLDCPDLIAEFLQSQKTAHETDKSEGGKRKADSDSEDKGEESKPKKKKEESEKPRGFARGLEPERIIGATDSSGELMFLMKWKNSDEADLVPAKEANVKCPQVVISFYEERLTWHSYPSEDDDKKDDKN
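Compound inhibition of the preformed complex between 50 nM HP1-beta and 50 nM biotinylated H3K9me3 peptide was read by AlphaScreen. Buffer was PBS pH 7.4 with 0.01% Tween-20. Incubations ran 30 min at room temperature, with 10 ug/mL donor/acceptor beads.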
Numbers without * were called inactive; ? = inconclusive; nt = no result shown; ! = a repeat was not active; [ ] = another dose, or the depositor's remark. Shown are actives, neighbours in structure and some others; about 12% of the full set was active somewhere. Calls come from the whole dose curve; as a rule, active = well fitted curve in the direction sought with a large enough effect; inconclusive = small, poorly fitted or top-dose-only effect, or another doubt; inactive = no such curve, though single readings can be large; an effect the other way counts as inactive or inconclusive. Potency is the fitted concentration of half-maximal effect.

SMILES	BAZ2B inh	TDP1 block	Sfp inh	G9a block	JMJD2A Tudor	HP1b chromo inh
CCOc1ccccc1N(C(=O)CNC(=O)c1ccco1)C(C(=O)NC1CCCC1)c1ccncc1 (stereo not drawn)	20.5%	1.1%	-3.7%	18.7%	-33.1%	-0.6%
COc1ccc(CNC(=O)CN(C(=O)c2snc(C(N)=O)c2N)c2ccccc2F)cc1	3.2%	6.9%	11.0%	7.1%	-2.1%	6.1%
CC(=O)c1ccc(N(CC(=O)NC2CCCC2)C(=O)CNC(=O)c2ccco2)cc1	-2.3%	9.7%	21.1%	12.0%	3.9%	44.7%
COc1ccc(CNC(=O)C(C)n2c(=O)cc(C)c3c(C)nn(-c4ccccc4)c32)cc1 (stereo not drawn)	-3.6%	8.4%	nt	13.3%[59 µM]	-14.0%	?
CCOC(=O)CSc1nc2sc3c(c2c(=O)n1-c1ccc(OC)cc1)CC(C(C)C)OC3 (stereo not drawn)	-0.6%	nt	nt	-1.7%[59 µM]	0.7%	29.5%
O=C(O)CSc1nnc(CNc2ccc(Cl)cc2)n1Cc1ccccc1	?	4.7%	22.9%	-32.6%[2.33 µM]	79.4µM*	-2.4%
S=c1nc(-c2ccc(Br)cc2)[nH]c2ccccc12	2.8%	-10.3%	-0.8%	nt	-9.6%[11.4 µM]	21.7%
Cc1ccc(C(c2nnnn2Cc2cccs2)N2CCN(C(=O)c3ccco3)CC2)cc1 (stereo not drawn)	?	6.2%	-23.3%	39.8µM*	?	22.1%
O=C(CCc1nnc2ccc(NCc3ccco3)nn12)N1CCN(c2ccccc2)CC1	50.1µM*	-11.3%	2.7%	-15.7%	39.8µM*	-23.0%
Cc1cc(C)c(C)c(S(=O)(=O)N2CCC(C(=O)OCC(=O)N3c4ccccc4NC(=O)C3(C)C)CC2)c1C	50.1µM*	-13.7%	-3.9%	13.9%[12.7 µM]	?	-10.4%
COc1cc(CNc2ccc3[nH]c(=O)[nH]c3c2)cc(Cl)c1OCc1ccccc1F	-16.2%	3.6%	nt	-28.2%[59 µM]	-28.5%	2.8%
CCOc1c(OC(C)=O)ccc(/C=C/c2ccc3cccc(OC(C)=O)c3n2)c1[N+](=O)[O-]	?	11.5%	1.5%	17.0%[0.0925 µM]	?	-1.2%
FC(F)(F)c1ccc(-c2n[nH]c(=S)o2)nc1	-12.8%	11.4%	-1.2%	39.8µM*	0.0%	66.5%
Cc1cc(C)cc(NC(=O)Nc2ccc(N3CCCCC3)cc2)c1	-27.3%	7.7%	50.1µM*	8.91µM*	-21.4%	15.7%
COc1ccc(/C=C/C(=O)Nc2ccc(-n3nncc3-c3ccccc3)cc2)cc1OC	1.8%	5.7%	-3.3%	44.7µM*	-17.6%	-13.5%
O=C(Cn1c(=O)c2cccn2c2ccc(F)cc21)N1CCN(c2ccccc2)CC1	-16.3%	2.6%	nt	-22.8%[59 µM]	-18.1%	15.0%
Oc1ccc(Br)cc1/C=N/n1c(C2CCCCC2)n[nH]c1=S	?	nt	-2.4%	50.1µM*	?	-18.4%
O=C(O)/C=C/c1cnc[nH]1	6.6%	6.6%[56.1 µM]	-16.6%	12.6µM*!	-12.9%	35.9%
Cc1ccc(NC(=O)Cn2c(=O)ccc3cc(S(=O)(=O)N4CCCC4)ccc32)cc1N(C)C	3.6%	12.1%	nt	1.6%[59 µM]	-0.6%	25.4%[57 µM]
CC(=O)NC(Cc1ccccc1F)C(=O)NC1CCN(S(=O)(=O)c2ccccc2)CC1 (stereo not drawn)	-1.8%	4.5%	25.1%	-23.9%	7.7%	21.4%
COC(=O)c1ccccc1NC(=O)CSc1n[nH]c(-c2ccco2)n1	-0.7%	10.0%	-9.8%	-10.2%	-26.4%	-12.7%
O=C1C(NS(=O)(=O)c2cccs2)=C(N2CCN(Cc3ccccc3)CC2)C(=O)c2ccccc21	12.6µM*	nt	6.1%	12.6µM*	14.1µM*	15.8µM*
CCOC(=O)c1ccccc1NC(=O)Cn1ncc2c([nH]c3ccccc32)c1=O	-2.9%	9.9%	nt	-2.3%[59 µM]	3.3%	12.6%
CN(C(=O)CSc1nc(-c2ccccc2)cn1N)C(c1ccccc1)c1ccccc1	44.7µM*	2.0%	8.2%	17.8µM*	?	-25.7%
COc1ccc(C(=O)NCc2ccc3c(c2)CCN3C(=O)c2ccccc2)cc1	-8.3%	-0.5%	nt	5.0%[59 µM]	-13.7%	27.6%
SMILES	BAZ2B inh	TDP1 block	Sfp inh	G9a block	JMJD2A Tudor	HP1b chromo inh
C#CCOCCOCCOCCNc1nc(N2CCN(C(=O)C([C@@H](C)CC)n3cc(C(N)CO)nn3)CC2)nc(N2CCN(C(=O)[C@H](CCC(=O)O)n3cc(C(N)CC(C)C)nn3)CC2)n1 (stereo partly drawn)	50.1µM*	3.8%	5.7%	-0.8%[12.7 µM]	50.1µM*	62.0%
Cc1oc2c(c1C(=O)NCc1cccnc1)C(=O)c1ccccc1C2=O	-5.4%	nt	-0.5%	nt	-17.2%	28.6%
Cc1ccc(NC(=S)N(CCN(C)C)Cc2cccs2)c(C)c1	-24.1%	3.7%	31.6µM*	39.8µM*	-5.1%	-6.9%
CCCN(Cc1cc2ccc(C)cc2[nH]c1=O)C(=O)c1ccccn1	3.2%	4.2%	?	31.6µM*	-20.5%	-13.8%
CC(=O)c1ccc(NC(=O)[C@@H]2CCCN2C(=O)OC(C)(C)C)cc1	-0.2%	nt	11.3%	12.4%	-5.6%	58.2%
COCCN=C1NN=C(c2cc(C)n(CC3CCCO3)c2C)CS1 (stereo not drawn)	-15.1%	0.0%	-29.4%	?	-33.4%	-20.0%
CN=C1NN=C(c2cc(C)n(-c3ccc(Cl)cc3)c2C)CS1	nt	8.0%	35.5µM*	31.6µM*	?	-15.2%
CCOc1ccc(N2C(=O)S/C(=C\c3ccc(O)c(OC)c3)C2=O)cc1	-2.4%	nt	-8.6%	1.8%	-8.4%	3.7%
Cc1ccc(S(=O)(=O)NC(C)C(=O)N2CCOCCOCCOCCOCC2)cc1 (stereo not drawn)	6.2%	3.2%	29.5%	39.8µM*	11.3%	35.7%
COc1ccc(OC)c(N/C=C/C(=C(C#N)C#N)N(C)C)c1	-21.4%	2.7%	6.0%	?	-21.7%	20.1%
COCc1cc(C)nc(OCC(=O)N/N=C/c2ccc(O)cc2)c1C#N	-5.2%	7.6%	1.2%	7.7%	-9.6%	34.1%
O=C1C2C3C=CC(C4CC34)C2C(=O)N1c1ccc2c(c1)OCO2 (stereo not drawn)	nt	1.2%	-1.4%	50.1µM*	0.0%	46.3%
COC(=O)N1CCC2(CCN(Cc3cc(C(F)(F)F)cc(C(F)(F)F)c3)CC2)CC1	nt	nt	9.4%	-1.9%[12.7 µM]	nt	nt
CCOc1ccc(-c2cc(NC(=O)c3c(F)cccc3F)c(C(=O)OC)s2)cc1	1.5%	0.0%	nt	10.6%[59 µM]	-4.7%	53.7%
COc1ccc(C(=O)NCC(c2cccs2)S(=O)(=O)c2ccc(F)c(C)c2)cc1 (stereo not drawn)	2.0%	-4.7%	nt	1.3%[59 µM]	-1.9%	10.6%
CCC(=O)N(CCC(c1ccco1)C(C)C)Cc1ccccc1 (stereo not drawn)	4.2%	-2.6%	44.7µM*	nt	79.4µM*	0.0%
COc1ccc(CNC(=O)c2cnc3n(c2=O)CCS3)cc1	6.8%	0.0%	8.5%	44.7µM*	-11.0%	38.5%
CCOC(=O)C1CCCN(CC(=O)/C=C2/N(C)c3ccccc3C2(C)C)C1 (stereo not drawn)	?	0.0%	0.8%	?	?	0.2%
COc1cccc2cc(-c3nc(-c4ccccc4)c(C)s3)c(=O)oc12	nt	0.1%	nt	nt	2.3%[57.1 µM]	28.2%[57 µM]
